Bioassay records from PubChem.
Hits are enriched below; roughly 2.2% of the tested compounds scored in any of these assays.
rTrxR1 inhibitor – qHTS Assay for Inhibitors of Mammalian Selenoprotein Thioredoxin Reductase 1 (TrxR1): qHTS | 1% of 390,000 active | recombinant rTrxR1, NADPH fluorescence consumption, selenite substrate | Thioredoxin reductase 1, cytoplasmic (Rattus norvegicus), O89049 | Potency, µM (highest dose often 114 µM), hits mostly inhibitors; further: nearly all actives have a fitted effect of over 65% in size
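Rat TrxR1 (90 nM in the dispensed reagent) was pre-reduced with 400 uM NADPH for 5 min at room temperature, then incubated with compound for 15 min. After 400 uM selenite was added, NADPH fluorescence (Ex 340/Em 450 nm) was followed for 8 min.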
IDH1 R132H inh – qHTS for Inhibitors of mutant isocitrate dehydrogenase 1 (IDH1): qHTS | Isocitrate dehydrogenase [NADP] cytoplasmic (Homo sapiens), O75874 | IDH1-R132H enzyme, NADPH consumption, diaphorase/resazurin fluorescence | Potency, µM (highest dose often 76.6 µM), actives largely listed as inhibitors | 0.093% of 390,000 active; further: nearly all actives have a fitted effect of over 65% in size
Target sequence (O75874 whole entry R132H, stated change not applied): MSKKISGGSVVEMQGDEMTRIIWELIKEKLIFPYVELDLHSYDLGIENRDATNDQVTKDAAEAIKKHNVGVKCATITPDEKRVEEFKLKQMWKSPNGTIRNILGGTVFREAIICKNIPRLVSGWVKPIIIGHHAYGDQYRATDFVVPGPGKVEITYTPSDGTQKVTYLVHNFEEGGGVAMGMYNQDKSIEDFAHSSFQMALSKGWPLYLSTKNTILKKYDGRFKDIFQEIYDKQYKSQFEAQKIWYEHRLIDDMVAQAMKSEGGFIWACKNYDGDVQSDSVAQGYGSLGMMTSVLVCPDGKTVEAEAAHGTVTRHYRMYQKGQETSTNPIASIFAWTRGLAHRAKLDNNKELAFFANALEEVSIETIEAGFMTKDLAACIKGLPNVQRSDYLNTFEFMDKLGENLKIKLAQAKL
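IDH1-R132H (0.5 ug/mL) preincubated 30 min with compound, then NADPH (0.016 mM) and alpha-KG (2 mM) added; 80 min at RT, pH 7.5. Remaining NADPH coupled via diaphorase/resazurin to fluorescence (540/590 nm); concentration-response curves normalized to no-enzyme control.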
IL-2 act – qHTS of IL-2 Activators | 0.065% of 360,000 active | IL-2 activation reporter assay, cell-based qHTS; stimulated with anti-CD3/CD4/CD28 beads; in transgenic mouse T cells | activation, % (series mostly up to about 46 µM); in the data active means activation above about 50%; inconclusive means mostly about 30% to 49%
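EGFP and DsRed fluorescence is measured by plate cytometry in unstimulated transgenic mouse T cells exposed to compound for 60 minutes, then stimulated 18 hours at 37 degrees C with anti-CD3/anti-CD4 beads plus anti-CD28.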
Giardia kill – Small Molecules that selectively kill Giardia lamblia: qHTS. 0.15% of 340,000 active. Giardia lamblia trophozoite viability. activity change, % at 7.66 µM, hits read low; in the data active means activity change below about -80%; inconclusive means between about -30% and that limit;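 further: parasites exposed to compound for two days anaerobically before the ATP read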
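Luminescent ATP signal served as the viability read-out, measured 15-30 min after adding ATP detection reagent to trophozoites that had been incubated with compounds for 48 hrs at 37 deg C anaerobically at 100 cells/well.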
BRCA1 expr up – qHTS Assay to Identify Small Molecule Activators of BRCA1 Expression; MCF7-BRCA1-FFLuc reporter, luminescence, 48 h; response scale: scaled: vehicle 0%, 10 µM genistein 100%; AID 624202, 2012; Potency, µM (highest dose often 46.1 µM), actives largely listed as activators; 1.1% of 380,000 active; further: nearly all actives have a fitted effect of over 80% in size
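First, MCF7-BRCA1-FFLuc cells (2000/well) attach for 2 h; next, compounds are pin-added and incubated 48 h at 37 °C; finally, luciferase reagent is added and luminescence read after 15 min.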
TrxR1 substrate – qHTS Assay for Substrates of Mammalian Selenoprotein Thioredoxin Reductase 1 (TrxR1): qHTS. Potency, µM (series often up to 114 µM). Thioredoxin reductase 1, cytoplasmic (Rattus norvegicus), O89049. purified TrxR1 substrate turnover, NADPH consumption readout. 0.01% of 390,000 active; further: nearly all actives have a fitted effect of over 50% in size
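Rat TrxR1, dispensed at 90 nM, was prereduced with 400 uM NADPH (final) for 5 min at ~22 deg C, then incubated with compound 15 min before 400 uM selenite. A first-read NADPH fluorescence drop versus no-compound background flagged substrates.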
Large screens that a line does not name were inactive. Unless noted, the call rests on the fitted dose curve; in most records, active means well fitted curve in the direction sought with a large enough effect; inconclusive means small, poorly fitted or top-dose-only effect, or another doubt; inactive means no such curve, though single readings can be large; an effect the other way counts as inactive or inconclusive.

Cc1c(-c2ccccc2)n(-c2ccccc2O)c2nc3c(c(=O)n(C)c(=O)n3C)n12	none (no result: IL-2 act, Giardia kill)
O=C(Nc1cccc(O)c1)c1ccc([N+](=O)[O-])cc1Cl	BRCA1 expr up 5µM
COc1ccc(/C(O)=C2/C(=O)C(=O)N(CCN3CCOCC3)C2c2ccccn2)cc1OC (stereo not given)	rTrxR1 inhibitor 45µM
COC(=O)c1ccccc1NC(=S)NC(=O)C1CCCCC1	rTrxR1 inhibitor 16µM
Cc1ccc(-c2nc3ccccc3o2)cc1NC(=O)COc1ccccc1C	none (no result: IDH1 R132H inh, IL-2 act, Giardia kill)
CC(C)N(C(=O)COC(=O)c1ccc(Cl)c(S(N)(=O)=O)c1)C(C)C	none
CN=C1S/C(=C\c2ccc(O)c(OC)c2)C(=O)N1C	BRCA1 expr up 10µM
OCCN(CCO)c1ccc2ccccc2c1	rTrxR1 inhibitor inconclusive
CC(O)CN(CC(C)O)c1ccc2c(c1)Cc1cc([N+](=O)[O-])ccc1-2 (stereo not given)	none
COc1ccc(C(=O)Nc2cccc(/C(C)=N\NC(=O)c3ccoc3C)c2)cc1OC	rTrxR1 inhibitor inconclusive
O=C(CNc1cccc(F)c1)N1CCc2ccccc2C1	BRCA1 expr up 7.9µM
COc1c2ccoc2nc2c(OC)cccc12	BRCA1 expr up 25µM
CC(=O)Cc1nsc(Nc2ccc(Cl)cc2)n1	BRCA1 expr up 10µM
Clc1cc(Cl)c2nc(N3CCOCC3)sc2c1	BRCA1 expr up 11µM
CC(C)c1ccc(NC(=O)C2=NNC(=O)CC2)cc1	BRCA1 expr up 2.2µM
CCN(C(=O)c1sc2nc3n(c(=O)c2c1C)CCCCC3)c1ccc(OC)cc1	rTrxR1 inhibitor 71µM (no result: IL-2 act, Giardia kill, BRCA1 expr up)
Clc1ccc(N2CCN(c3ncnc4c3nc3n4CCCC3)CC2)cc1	none (no result: IL-2 act, Giardia kill, BRCA1 expr up)
COC(=O)c1ccccc1NC(=O)c1nc(S(=O)(=O)Cc2cccc(C)c2)ncc1Cl	rTrxR1 inhibitor 1.4µM (no result: IL-2 act, Giardia kill, BRCA1 expr up)
O=C(c1ccco1)N1CCN(c2ccc(Cl)cc2)CC1	BRCA1 expr up 11µM
CN(C)c1ccc(NC(=O)CN2CCN(CC(=O)Nc3ccc(Br)cc3)CC2)cc1	none (no result: IL-2 act, Giardia kill, BRCA1 expr up)
CC(=NO)c1ccc2c(c1)Cc1cc([N+](=O)[O-])ccc1-2	Giardia kill inconclusive, BRCA1 expr up 5.6µM
O=C(CSc1ccc(Cl)cc1)NC1CCCC1	none
COc1ccc(/C=N/N2CCOCC2)cc1OCc1ccccc1	none
CCOC(=O)c1ccc(N2Cc3ccccc3C2)cc1O	rTrxR1 inhibitor inconclusive, BRCA1 expr up 13µM
Cc1ccc(CN2CCCN(CC(=O)Nc3ccc(C)cc3C)S2(=O)=O)cc1	none (no result: IL-2 act, Giardia kill, BRCA1 expr up)
CCOC(=O)c1ccc2c(c1)[C@@H]1C=CC[C@@H]1[C@H](c1cccc(OC)c1OC)N2	none (no result: IL-2 act, Giardia kill, BRCA1 expr up)
C#CCOCCOCCOCCNc1nc(N2CCN(C(=O)C([C@@H](C)O)n3cc([C@@H](N)CCCCN)nn3)CC2)nc(N2CCN(C(=O)[C@H](CCC(=O)O)n3cc([C@@H](N)[C@H](C)CC)nn3)CC2)n1 (stereo not given in full)	none
CCC1C(C#N)=C(SCC(N)=O)NC2=C1C(=O)CC(C)(C)C2 (stereo not given)	none
CCc1cc(C(=O)NNC(=S)Nc2cc(C)ccc2C)cs1	none
CCc1noc(C)c1C(=O)NCCc1ccc(F)cc1	none
O=C(Nc1ccc2c(c1)OCCO2)Nc1ccc2c(c1)OCO2	Giardia kill inconclusive
CCc1cc(=O)oc2cc(OCc3ccc(C(=O)O)o3)ccc12	BRCA1 expr up 6.3µM
COc1cccc(-n2cc(C(=O)OCc3ccc(F)c(F)c3)c3ccccc3c2=O)c1	none (no result: IL-2 act, Giardia kill, BRCA1 expr up)
Cc1cc([N+](=O)[O-])ccc1NC(=O)/C=C/c1cccs1	BRCA1 expr up 5.6µM
COC(=O)c1ccc(NC(=O)CCc2c(C)nc3c(c2C)c(=O)n(C)c(=O)n3C)cc1	none (no result: IL-2 act, Giardia kill)
COc1cccc(/C=C2/CCC(CN(C)C)C2=O)c1 (stereo not given)	rTrxR1 inhibitor 1.12µM
Cc1ccc(NC(=O)CN2C(=O)COc3ccc(S(=O)(=O)N4CCCCCC4)cc32)c(C)c1	none (no result: IL-2 act, Giardia kill, BRCA1 expr up)
Cc1ccc(NC(=O)c2ccc([N+](=O)[O-])cc2Cl)nc1	Giardia kill inconclusive, BRCA1 expr up 1.1µM
CC(=O)c1ccc(NC(=O)CSc2nccn2Cc2ccco2)cc1	none (no result: IL-2 act, Giardia kill, BRCA1 expr up)
CCCCCCCCCC[n+]1ccc(/C=C/c2c[nH]c3ccccc23)cc1	rTrxR1 inhibitor inconclusive (no result: IDH1 R132H inh, IL-2 act, Giardia kill, BRCA1 expr up)
COc1ccc(OC)c(CCNC(=O)c2cnn(-c3ccccc3)c2-n2cccc2)c1	none (no result: IL-2 act, Giardia kill)
Cc1nc2c(-c3ccccc3)c(C)nn2c(C)c1CCC(=O)NCc1ccco1	none
Cc1cc(C(=O)O)ccc1-n1c(C)cc(/C=C2\SC(=O)NC2=O)c1C	none
COc1ccc(-c2ccn(-c3cccc(F)n3)n2)cc1	BRCA1 expr up 3.2µM
CC(=O)n1cc(N(C(=O)CCl)c2ccc(Cl)cc2)c2ccccc21	rTrxR1 inhibitor 0.71µM, IDH1 R132H inh inconclusive
CC(C)=CNNC(=O)c1ccc(O)cc1	none (no result: IDH1 R132H inh, IL-2 act, Giardia kill)
Cc1cc(N2CCN(C)CC2)nc2ccc(NC(=S)N3CCN(c4ccc(Cl)cc4)CC3)cc12	Giardia kill inconclusive
O=C(CSc1ccc(Cl)cc1)c1ccco1	rTrxR1 inhibitor 44.7µM
Cc1ccc(CSc2ncn(-c3ccccc3)n2)cc1	BRCA1 expr up 11µM
COC(=O)c1ccc(NC(=O)c2nc(S(=O)(=O)Cc3cccc(C)c3)ncc2Cl)cc1	rTrxR1 inhibitor 20µM
Cc1ccc2c(CNCCc3ccco3)c(C(=O)O)n(Cc3ccc(F)cc3)c2c1	none (no result: IL-2 act, Giardia kill)
CCCCCCCCN1[C@@H](CC(C)=O)c2ccc(/C=C/C(C)=O)cc2S1(=O)=O	rTrxR1 inhibitor inconclusive (no result: IDH1 R132H inh, IL-2 act, Giardia kill, BRCA1 expr up)
Cc1ccc(S(=O)(=O)CC(=O)c2ccccc2)cc1	rTrxR1 inhibitor 35µM
COc1ccc(CCNC2CC(=O)N(CCc3ccccc3)C2=O)cc1 (stereo not given)	none
